Hits are enriched below; roughly 2.8% of the tested compounds scored in any of these assays.
KDM5B inh: inhibitors of human KDM5B histone demethylase; Q9UGL1; KDM5B demethylase, FDH-coupled NADH fluorescence (FDH is formaldehyde dehydrogenase); Potency, µM (doses to about 57.7 µM), hits mostly inhibitors; actives 2.6% (n = 220,000); AID 1347165; active = well fitted inhibition curve with a large enough effect; inconclusive = small, poorly fitted or top-dose-only effect; inactive = no such curve, though single readings can be large or run the other way; note: potency is the fitted concentration of half-maximal effect; 0% is about no effect; nearly all actives have a fitted effect of over 70% in size
Target sequence (Q9UGL1 whole entry, looked up): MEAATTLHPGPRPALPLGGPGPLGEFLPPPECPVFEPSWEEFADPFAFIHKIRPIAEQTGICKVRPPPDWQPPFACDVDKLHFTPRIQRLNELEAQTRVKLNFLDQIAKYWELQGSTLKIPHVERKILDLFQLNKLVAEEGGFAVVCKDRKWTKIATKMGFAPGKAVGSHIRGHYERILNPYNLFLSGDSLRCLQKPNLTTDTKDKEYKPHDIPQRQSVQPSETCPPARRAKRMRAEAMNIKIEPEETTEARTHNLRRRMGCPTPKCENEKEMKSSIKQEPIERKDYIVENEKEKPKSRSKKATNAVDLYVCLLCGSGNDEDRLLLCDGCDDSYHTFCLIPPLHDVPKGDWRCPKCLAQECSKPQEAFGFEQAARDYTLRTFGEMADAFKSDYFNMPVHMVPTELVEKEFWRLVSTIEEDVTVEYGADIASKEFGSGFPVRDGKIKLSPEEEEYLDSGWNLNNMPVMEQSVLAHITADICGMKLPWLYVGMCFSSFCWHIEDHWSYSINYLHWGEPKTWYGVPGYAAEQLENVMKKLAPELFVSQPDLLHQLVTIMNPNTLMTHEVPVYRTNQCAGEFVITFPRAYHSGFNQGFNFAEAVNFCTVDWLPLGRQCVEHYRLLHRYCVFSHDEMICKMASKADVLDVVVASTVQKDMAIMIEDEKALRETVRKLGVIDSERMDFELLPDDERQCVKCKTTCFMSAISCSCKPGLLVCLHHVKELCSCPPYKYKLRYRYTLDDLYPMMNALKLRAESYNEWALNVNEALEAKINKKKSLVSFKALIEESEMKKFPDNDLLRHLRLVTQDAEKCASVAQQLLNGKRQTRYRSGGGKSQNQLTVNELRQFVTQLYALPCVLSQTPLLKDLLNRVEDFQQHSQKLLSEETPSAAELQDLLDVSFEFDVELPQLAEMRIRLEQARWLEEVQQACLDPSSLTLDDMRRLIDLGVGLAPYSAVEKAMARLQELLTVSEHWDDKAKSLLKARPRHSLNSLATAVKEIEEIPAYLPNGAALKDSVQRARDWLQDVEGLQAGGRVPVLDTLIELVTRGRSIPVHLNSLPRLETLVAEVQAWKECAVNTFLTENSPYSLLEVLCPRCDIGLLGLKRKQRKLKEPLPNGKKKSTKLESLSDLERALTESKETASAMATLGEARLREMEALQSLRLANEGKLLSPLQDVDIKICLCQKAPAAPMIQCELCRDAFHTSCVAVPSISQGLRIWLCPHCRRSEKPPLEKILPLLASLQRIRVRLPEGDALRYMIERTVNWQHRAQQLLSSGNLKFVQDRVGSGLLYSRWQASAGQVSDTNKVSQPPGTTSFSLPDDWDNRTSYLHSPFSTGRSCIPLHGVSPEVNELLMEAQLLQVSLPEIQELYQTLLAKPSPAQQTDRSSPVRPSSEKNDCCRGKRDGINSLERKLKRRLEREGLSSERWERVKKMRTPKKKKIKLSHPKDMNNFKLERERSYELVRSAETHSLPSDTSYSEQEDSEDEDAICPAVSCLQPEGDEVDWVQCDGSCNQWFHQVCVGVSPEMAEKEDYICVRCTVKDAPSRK
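KDM5BΔAP (200 nM final) in 50 mM HEPES pH 7.5, 0.01% Tween-20 was preincubated 10 min at RT with compound over a concentration range. Substrate mix (H3K4me3 12.5 µM, α-KG 25 µM, Fe²⁺, ascorbate, NAD⁺, FDH) was added, and NADH fluorescence change over 30 min gave dose-response curves.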
IP6K1 inhibitor: blocks human inositol hexakisphosphate kinase 1; Q92551; IP6K1 kinase, ADP-Glo luminescence, 2 h; active compounds read low; activity change, % (series mostly up to about 58 µM); actives 0.81% (n = 140,000); in the data active = activity change below about -25%; note: % is set by controls: 0 for no effect and ±100 for the full control effect
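ADP-Glo luminescence measures ADP made by human IP6K1 during a 2 h RT reaction with ATP/IP6 (mix at 1.3 mM/130 uM); top library doses 57.5 and 19.1 uM final.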
The depositor's hits bear a star; i = inactive; ? = inconclusive; · = no result given.

SMILES | KDM5B inh | IP6K1 inhibitor
CCOc1ccc(-c2cc3c(=O)n(CCNC(=O)c4ccccc4OC)ccn3n2)cc1 | 31.6µM* | -2.4
CCOc1ccc(N/C=C/C(=O)c2cc(C)ccc2C)cc1 | i | ·
CSc1ccc(NC(=O)c2cc3c(s2)CN(C2CC2)C3)cc1 | 22.4µM* | -4.8
CC(C)CN(Cc1nnc2cc(-c3nc(-c4ccccc4)no3)ccn12)CC(C)C | ? | 17.8
COc1ccc2[nH]cc(CCNC(=O)C3CC(=O)N(c4n[nH]c5cccc(F)c45)C3)c2c1 (centres undefined) | 22.4µM* | -6.1
COc1ccc(-c2nc(N3CCOCC3)cc3c2CN(CC2CC2)C3=O)cn1 | 35.5µM* | 5.1
N#Cc1c(N)c(C(=O)c2ccc3c(c2)OCCO3)n2c1CCC2 | i | ·
COc1cccc(-c2nccc3c(=O)cc(N(C)C)oc23)c1 | 31.6µM* | -12.2
CCCCc1[nH]nc2c1C1(C(=O)Nc3ccc(Cl)cc31)C(C#N)=C(N)O2 (centres undefined) | i | ·
COc1ccc(-c2ccc3nnc(CNC(=O)C(C)Oc4ccccc4)n3n2)cc1 (centres undefined) | 31.6µM* | -8.9
COc1cccc(CCC(=O)NCc2nnc3ccc(-c4ccccc4)nn23)c1 | i | 5.5
CCC(CC)CN1CC2(CCN(C(=O)CCc3cc(=O)[nH]o3)CC2)OC1=O | i | -2.5
CC(C)CCN1CCc2c(n(Cc3cccnc3)n(CCc3ccccc3)c2=O)C1 | 31.6µM* | -14.3
Cn1cccc1C(=O)N1CC(Oc2ccc(-c3nc(-c4ccccc4)no3)cc2)C1 | 28.2µM* | 7.6
O=C(NCc1cccs1)c1ccccn1 | i | ·
Cc1ccc(C(CNC(=O)c2oc3ccc(F)cc3c2C)N(C)C)o1 (centres undefined) | i | ·
CN(C)C(=O)c1nc(-c2cccc(C(F)(F)F)c2)c2ccccn12 | 35.5µM* | 0.0
Cc1ccc([S+](=O)([O-])N2CCN(c3ccc4nnc(C)n4n3)CC2)cc1 | · | 5.9
CCOC(=O)N1CCC(NC(=O)c2cnn3c(C)c(Cc4cc(C)ccc4C)c(C)nc23)CC1 | i | ·
CC(=O)N(C1CCOCC1)C1CCN(S(=O)(=O)c2ccc(Cl)c(C)c2)CC1 | · | 11.5
COc1ccc(-c2noc(CCCC(=O)N3CCCn4nc(-c5ccc(F)cc5)cc4C3)n2)cc1OC | · | 17.8
CC1(COCC2CC2)COc2ccc(C(=O)NCc3ccccc3)cc2N1 (centres undefined) | 35.5µM* | 7.2
Fc1ccc(-c2nnc3ccc(N4CCN(Cc5ccccc5)CC4)nn23)nc1 | i | -4.4
CCCc1noc(-c2cccn3c(CNC(=O)c4ccccc4F)nnc23)n1 | ? | 13.4
Cc1ccc(S(=O)(=O)N[C@H]2CO[C@H]3[C@@H]2OC[C@@H]3n2nnnc2Oc2ccc(-n3cncn3)cc2)cc1 | i | 1.3
SMILES | KDM5B inh | IP6K1 inhibitor
COc1ccc(-c2cn3cc(C(=O)NC4CC4)nc3s2)cc1 | · | -7.2
O=C(CC1C(=O)NCCN1Cc1ccc(-c2ccccc2)cc1)NCc1ccco1 (centres undefined) | 25.1µM* | -23.4
C#CCOc1ccccc1-c1c(-c2ccccc2)ncn1CCCO | i | 3.3
Cc1cccc(Cn2cc(S(=O)(=O)c3ccc(Cl)cc3)c(=O)c3cc4c(cc32)OCO4)c1 | i | -7.0
Cc1cccc(C(=O)N2CCC(Cc3nncn3CC3CC3)CC2)c1 | i | 13.3
CC(C(=O)Nc1cccc(Cl)c1)N1CCN(c2ccc([N+](=O)[O-])c3cnccc23)CC1 (centres undefined) | i | ·
Cc1ccc(-c2cc3c(=O)n(CCNC(=O)c4cccc(Cl)c4)ccn3n2)cc1C | i | -15.9
Cc1noc(C)c1-c1cc2c(cc(C)n2C)c(N2CCN(c3ccccn3)CC2)n1 | 31.6µM* | -11.1
O=C(Nc1ccccc1)c1cc2n(n1)CC(c1ccc(Cl)cc1)OC2 (centres undefined) | ? | 22.7
CC1(CNc2ccccc2)COc2ccc(C(=O)NC3CCC(O)CC3)cc2N1 (centres undefined) | ? | 2.2
O=C(c1ccc(C(F)(F)F)cc1)N1CCN(C(=O)c2nc3cccnc3n(Cc3ccccc3)c2=O)CC1 | · | 4.9
O=C(NC1CC1)c1ccc2nnc(-c3cc(C(F)(F)F)cc(C(F)(F)F)c3)n2c1 | · | 8.1
O=C(NCc1ccccn1)C1CCN(Cc2cc3n(n2)CCCNC3)CC1 | i | -4.4
CNC(=O)C(=O)N1C[C@H](C(=O)NC)[C@H]2c3ccccc3N(CCOC)C(=O)[C@]21C | · | -7.9
COc1ccc(OC)c(CN2CCCn3nc(C)c(-c4cnccc4C)c32)c1 | 31.6µM* | 4.5
CCc1nc2c(c(-c3ccc(O)cc3)n1)CN(C(=O)C1CCCC1)CC2 | · | 16.5
O=C(O)c1cc(N(Cc2ccc(C3CCCCC3)cc2)C(=O)c2ccc(Oc3ccccc3)cc2)ccc1O | · | -10.5
COCC(=O)Nc1cc(C2CC2)nn1-c1ccccc1 | · | 8.6
CC(C)n1nc(OC(C)(C)C(=O)NC2CCOCC2)c2cc(CN3CCOCC3)ccc21 | 31.6µM* | 7.7
Cc1ccnc(C(NC(=O)CCc2cc3n(n2)CCCNC3)C2CC2)c1 (centres undefined) | 28.2µM* | 3.8
Cc1cccc(OCC(=O)Nc2ccccc2OCc2cc(=O)n3ccccc3n2)c1 | i | 19.8
COc1cccc(C(=O)N2CCN(c3ccc4nnc(C5CC5)n4n3)CC2)c1 | · | 16.5
COc1ccc(-c2nc(N3CCOCC3)cc3c2CN(Cc2ccccc2)C3=O)cc1OC | i | 7.1
Cn1cccc1C(=O)N1CCC(c2nc(-c3cccn3C)no2)CC1 | · | 21.2
CN1CCC(N2CCN([C@@H]3C[C@H]4C[C@@H](c5ccccc5)OC[C@@]4(C)C3)CC2)CC1 | · | 3.1
SMILES | KDM5B inh | IP6K1 inhibitor
CCN1CCC(CNCc2cccs2)C1 (centres undefined) | i | ·
COCC(=O)N1CCc2nc(C)nc(-c3ccc(OC)cc3)c2C1 | 31.6µM* | 12.1
Cc1ccc(F)cc1-c1nccc2c(=O)cc(N(C)C)oc12 | 39.8µM* | -8.4
COc1cc(O)c2c(c1)C1=CC(O)C(O)CC1(C)OC2=O (centres undefined) | · | -9.1
COc1ccc(C(=O)N2CCc3c(nc4cc[nH]n4c3=O)C2)c(C)c1 | 28.2µM* | 13.4
O=C(NCC(F)(F)F)C1CCCN(c2nc3ncccc3o2)C1 (centres undefined) | 22.4µM* | 10.0
COc1ccc(F)cc1-c1ccc(CN2CCC(N[S+](=O)([O-])c3ccc(C)cc3)C2)cc1 (centres undefined) | · | -3.4
Cc1ccc(Cl)cc1Nc1ncncc1-c1nc(-c2ccccc2)no1 | 25.1µM* | -6.0
COc1ccc(-c2nc(-c3ccccc3)c(-c3ccc(O)cc3)[nH]2)cc1 | ? | -8.6
CCn1c(=O)c2ccnn2c2ccc(C(=O)N3CCN(c4ccccc4)CC3)cc21 | i | 4.7
Cc1ccc(CN(C(=O)c2ccco2)c2nc3nc(C)c(Cc4ccccc4)c(=O)n3[nH]2)cc1 | i | ·
Cc1noc(-c2ccn3c(CNC(=O)c4cccc(F)c4)nnc3c2)n1 | 28.2µM* | 14.1

High-throughput results from PubChem BioAssay.
